# Screens deposited in PubChem BioAssay by National Center for Advancing Translational Sciences (NCATS).
# Tau FP inhib = inhibitors of human tau fibril formation | K18 P301L tau heparin fibrillization, Alexa594 FP, 6 h | Potency, µM (doses to about 57.7 µM), for inactives: at the top dose activity, negative = inhibition, most hits filed as inhibitors | 0.39% of 280,000 active | AID 1468; further: nearly all actives have a fitted effect of over 55% in size
# Target sequence (P10636 561-689 P618L limits assumed): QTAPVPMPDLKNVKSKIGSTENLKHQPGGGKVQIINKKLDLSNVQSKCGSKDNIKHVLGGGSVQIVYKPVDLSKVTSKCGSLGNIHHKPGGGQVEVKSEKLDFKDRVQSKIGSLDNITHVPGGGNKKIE
#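 Quantitative HTS format: compounds meet 15 uM recombinant K18 P301L tau and Alexa 594-tau tracer in 100 mM sodium acetate pH 7; 20 uM heparin triggers fibrillization at 37 C over 6 hr; FP gives the signal.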
# Tau fluor counter = counter-screen for tau fibril formation inhibitors; tau K18 P301L Alexa594 fluorescence, heparin fibrillization; Potency, µM (top dose mostly 57.7 µM), without a hit: at the highest dose activity change, negative = decrease; 0.93% of 280,000 active; further: nearly all actives have a fitted effect of over 55% in size
#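 Human tau K18 P301L (15 uM unlabeled, 0.24 uM Alexa 594-labeled) in 100 mM sodium acetate pH 7 with 20 uM heparin, 6 hr at 37 C. ThT 30 uM added, 1 hr ambient; Alexa 594 FP and total fluorescence read at 555/632 nm.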
# TRb SRC2 PPI = disrupts binding of human TR beta to SRC2. P10828. TRbeta-SRC2 peptide binding, fluorescence polarization; receptor liganded with 1 µM T3. Potency, µM (highest dose often 106 µM), inactives show top-dose activity change, negative = inhibition, most hits filed as inhibitors. 0.065% of 280,000 active. AID 1469;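 further: plate controls were bound peptide for no effect and peptide without receptor for full effect; nearly all actives have a fitted effect of over 50% in size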
# Target sequence (P10828 whole entry, looked up): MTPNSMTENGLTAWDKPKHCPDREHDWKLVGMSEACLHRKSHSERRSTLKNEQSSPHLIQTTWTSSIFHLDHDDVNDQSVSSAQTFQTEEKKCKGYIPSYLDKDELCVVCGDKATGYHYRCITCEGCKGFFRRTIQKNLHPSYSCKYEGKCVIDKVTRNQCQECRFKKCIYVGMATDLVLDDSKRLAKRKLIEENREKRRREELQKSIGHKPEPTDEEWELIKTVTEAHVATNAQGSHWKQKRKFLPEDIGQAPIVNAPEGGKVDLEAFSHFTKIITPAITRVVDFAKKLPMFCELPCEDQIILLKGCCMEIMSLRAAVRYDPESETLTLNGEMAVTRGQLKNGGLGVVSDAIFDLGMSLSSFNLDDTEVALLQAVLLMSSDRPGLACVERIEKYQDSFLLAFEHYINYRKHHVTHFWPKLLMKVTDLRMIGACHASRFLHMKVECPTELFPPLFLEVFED
#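 Human TRb ligand-binding domain (0.6 uM) is mixed with 20 nM Texas Red SRC2 peptide and 1 uM T3; after compound addition and 5 hr at ambient temperature, polarization is measured and normalized to unbound and bound controls.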
# TexasRed fluor = Texas Red fluorescence interference in TRb-SRC2 counter-screen; TRb/SRC2 Texas Red total fluorescence interference; Potency, µM (titrated, usually from 106 µM), for the others: at the top dose fluorescence change, negative = quenching; 0.29% of 280,000 active; active means well fitted curve in either direction with a large enough effect; inconclusive means small, poorly fitted or top-dose-only effect
#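 Human TRβ ligand-binding domain (0.6 uM) and Texas Red SRC2 peptide (20 nM) in Tris buffer with 1 uM T3 and 5% DMSO were incubated with pinned compound for 5 hr at ambient temperature. Total fluorescence was computed as S + 2P (555/632 nm).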
# Tau fibril ThT = blocks human tau fibril formation measured by thioflavin T. 2.1% of 270,000 active. Potency, µM (titrated, usually from 57.4 µM), for inactives: at the highest dose activity, negative = inhibition, most hits filed as inhibitors. recombinant tau K18 P301L (four-repeat tau fragment), heparin-induced fibrillization, ThT fluorescence; further: nearly all actives have a fitted effect of over 55% in size
#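 Recombinant human tau K18 fragment […] carrying P301L, 15 uM unlabeled plus 0.24 uM Alexa 594-labeled, was fibrillized with 20 uM heparin in 100 mM sodium acetate pH 7 for 6 hr at 37 C; 30 uM ThT fluorescence read after 1 hr.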
# * = called active by the depositor; ? = inconclusive; nt = not tested or not shown; [ ] = dose if it differs, or a comment. Only some compounds are listed: those with a hit (about 3.1% of all), similar ones and a draw of the others. Unless noted, the call rests on the fitted dose curve; in most records, active means well fitted curve in the direction sought with a large enough effect; inconclusive means small, poorly fitted or top-dose-only effect, or another doubt; inactive means no such curve, though single readings can be large; an effect the other way counts as inactive or inconclusive. Unless noted, on the % scale 0 is the no-effect control and ±100 the full control effect; potency means the concentration at half of the fitted maximal effect.
SMILES,Tau FP inhib,Tau fluor counter,TRb SRC2 PPI,TexasRed fluor,Tau fibril ThT
Cc1cccc(N=Nc2ccc(O)c3ncccc23)c1,?,-26.5%,3.2%,-3.0%,2µM*
CN=c1scc(C)n1/N=C/c1ccc(O)cc1O,11.4%,?,-9.1%,-14.5%,15.8µM*
CCOC(=O)C1=c2s/c(=C\c3ccncc3)c(=O)n2C(N)=C(C(=O)OC)C1c1ccncc1 (stereo not given),-11.9%,-17.6%,4.4%,-1.4%,?
COC(=O)c1c(Oc2ccc(OC)cc2)nnc(-c2ccccc2)c1-c1ccccc1,-5.5%,-26.5%,-7.5%,794µM*[quencher],-14.0%
COc1ccc(C2=C(C)C(=NCCCN3CCN(c4cc(C)ccc4C)CC3)NS2(=O)=O)cc1,?,-1.1%,0.8%,-1.8%,-8.0%
Cc1ccc(NC(=S)N/N=C/c2ccc([N+](=O)[O-])s2)cc1,?,15.8µM*[quencher],-4.1%,-2.7%,5.01µM*
COc1ccc2nc(/C(C#N)=C\c3ccc(C(=O)O)cc3)[nH]c2c1,4.3%,-21.9%,-1.0%,-7.5%,?
CCN1/C(=C\C(=S)Nc2ccccc2)Sc2ccccc21,?,?,3.5%,-0.3%,7.94µM*
O=C1C(Cl)=C(NCCCO)C(=O)c2ccccc21,0.1%,-16.7%,-6.9%,-1.9%,?
CCC(C)(C)C1CCC(=NNc2nc3ccccc3[nH]2)CC1 (stereo not given),?,?,8.0%,-0.5%,15.8µM*
O=[N+]([O-])c1ccc(NC(=S)NCCc2ccc(F)cc2)cc1,?,14.1µM*[quencher],4.4%,3.8%,?
CCCCCCCCCC(C)=O,nt,nt,6.9%[201 µM],-3.8%[201 µM],nt
CO[C@@H]1COC(=O)C/C=C\[C@H](C)COC(=O)[C@H](Cc2ccccc2)NC(=O)C/C=C\[C@H]1C,-10.4%[11.6 µM],-8.0%[11.6 µM],-2.1%[11.2 µM],-3.0%[11.2 µM],-7.7%[11.5 µM]
COc1ccc(CCN2C(=O)CC(Nc3ccc(N4CCOCC4)cc3)C2=O)cc1OC (stereo not given),4.7%,-13.2%,2.1%,3.4%,12.6µM*
CCc1ccc2c(c1)C1(NN=C(c3cccc4ccccc34)S1)C(=O)N2 (stereo not given),12.9%,?,-9.2%,-0.1%,15.8µM*
CCc1cc(-c2n[nH]c(C)c2-c2ccc3c(c2)OCCO3)c(O)cc1O,14.4%,10µM*[quencher],-0.4%,0.1%,?
Cc1ccc(C(=O)c2oc3ccccc3c2NC(=O)COc2ccccc2Cl)cc1,-13.0%,-0.2%,-17.0%,?,5.8%
CC(=O)[C@H]1[C@@H]2C(=O)N(c3cccc(Cl)c3)C(=O)[C@@H]2[C@H]2c3ccccc3C=CN21,-17.7%,-22.7%,-4.3%,-0.1%,?
COC(=O)C1=C(C)N(Cc2ccc(C)cc2)C(=O)/C1=C\c1cc(OC)c(OC)c(OC)c1,-7.7%,-16.1%,7.8%,-2.5%,?
CCOC(=O)/C=C(C)\C=C\c1c[nH]c2ccccc12,15.3%,14.1µM*[quencher],7.7%,-2.8%,?
CCCCn1c(=N)c(S(=O)(=O)c2ccc(C)cc2)cc2c(=O)n3cc(C)ccc3nc21,-3.5%,-5.8%,1.2%,-0.2%,2.8%
Oc1cccc(C=NCc2ccccc2)c1O,?,?,?,-3.8%,7.94µM*
CC(/C=C1\SC(=S)N(CCCC(=O)Nc2ccc(C(=O)O)cc2)C1=O)=C\c1ccccc1,-12.4%,-14.1%,-1.2%,1.4%,14.1µM*
COC(=O)c1sccc1S(=O)(=O)N(CC(=O)NCc1ccc(C)cc1)c1ccc(Cl)cc1,2.6%,0.1%,1.1%,-8.0%,2.6%
CCc1ccccc1NS(=O)(=O)c1ccc2[nH]cc(C(=O)NC3CCCC3)c(=O)c2c1,12.6µM*,?,-3.5%,-0.7%,6.5%
SMILES,Tau FP inhib,Tau fluor counter,TRb SRC2 PPI,TexasRed fluor,Tau fibril ThT
COCCCNC(=O)c1ccc(-n2c(-c3ccccc3)cc3c2CCCCC3)cc1,17.8µM*,?,4.4%,-23.2%,-5.0%
COc1cc([N+](=O)[O-])ccc1NC(=O)Nc1ccc2c(c1)OCCO2,?,15.8µM*[quencher],10.2%,-3.6%,12.6µM*
CC(=O)c1cccc2c(O)c(C3=Nc4ccccc4C3=O)[nH]c12,?,?,6.4%,-0.3%,3.55µM*
Cc1ccc(C(=O)/C=C/c2ccc3c(c2)OCCO3)c(O)c1,7.1%,-23.2%,4.2%,-0.6%,6.31µM*
CCC(C)(C)n1nnnc1CN(Cc1cc2cc(OC)ccc2[nH]c1=O)C1CCCC1,1.1%,-15.8%,3.1%,-3.0%,?
Cc1ccccc1NCC(=O)N=Nc1c(O)[nH]c2ccc([N+](=O)[O-])cc12,6.3%,17.8µM*[quencher],6.8%,-5.1%,?
CCc1cccc(NC(=O)c2ccc(CN3C(=O)C(C)=C(c4ccc(OC)cc4)S3(=O)=O)cc2)c1,-8.5%,-7.5%,5.2%,-20.3%,2.7%
Cc1cc(NC(=O)N2CC=C(c3c[nH]c4ccccc34)CC2)ccc1Br,-9.9%,12.6µM*[quencher],-5.2%,-2.0%,7.94µM*
CCCn1c(=O)c2sccc2n2c(CCCC(=O)NC3CCC(C)CC3)nnc12 (stereo not given),-5.6%,-5.8%,5.0%,-1.3%,-4.6%
CNC(=O)C1(C(F)(F)F)CC(CCCO)CCCO1 (stereo not given),nt,nt,-1.2%,-2.8%,nt
CC(=O)c1cccc(NC(=O)Nc2csc3c2CCCC3)c1,?,11.2µM*[quencher],-7.1%,-1.4%,?
CCN(C(=O)c1c(C)cc(=O)oc1C)c1ccc2c(c1)OCO2,-1.0%,0.2%,-13.0%,1.1%,-3.9%
O=c1c2[nH]c3ccccc3c2ncn1CCC1=CCCCC1,-6.9%,-13.3%,-5.6%,0.2%,?
O=C1/C(=C/c2ccc(C(=O)O)cc2)CCC/C1=C\c1ccc(C(=O)O)cc1,?,-9.3%,4.4%,0.2%,10µM*
COc1ccc(Nc2nc(NN)nc(C)c2[N+](=O)[O-])cc1,-7.5%,?,12.3%,-3.1%,14.1µM*
c1cncc(Nc2nc(-c3cccs3)cs2)c1,9.2%,15.8µM*[quencher],-18.4%,0.0%,?
CC(=O)OC(C)(C)C1CC=C(C)CC1 (stereo not given),nt,nt,-0.1%[201 µM],3.0%[201 µM],nt
CC(=O)Oc1cccc(/C=C2\Sc3ccccc3C2=O)c1,-8.3%,?,5.0%,-7.0%,10µM*
O=C(COc1ccccc1)NNc1c2ccccc2nc2ccccc12,-1.2%,2.6%,3.0%,-1.5%,4.8%
Oc1ccc(C2Nc3cccc4cccc(c34)N2)c(O)c1,?,7.94µM*[quencher],8.8%,?,14.1µM*
Cc1cc(C)cc(OCC(=O)N2CCC(c3nc4ccccc4o3)CC2)c1,11.7%,-7.4%,-1.0%,-6.1%,-9.4%
COc1ccc(C(=O)/C=C/c2ccc(OC)cc2OC)c(O)c1,-5.0%,-29.5%,9.7%,-5.2%,17.8µM*
